Sampled rows, rich in hits. Any-hit rate of the full collection: about 7%.
rCAG binder – r(CAG) repeat RNA binding; TO-PRO-1 dye displacement fluorescence; inhibition, % at 3 µM; 370,000 tested, 1.3% active; AID 651821;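 active = inhibition above the plate cutoff, the mean of all test compounds on that plate plus 3 SD, cut at about 35% in these data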;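 also: 0% = DMSO alone and 100% = 100 µM mitoxantrone as full dye displacement; higher means more dye released from RNA so lower well fluorescence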
proKLK7 act – activates the human kallikrein-7 zymogen. 370,000 tested, 0.9% active. AID 652039. P49862. purified proKLK7, EDANS-DABCYL substrate fluorescence; 100% is mature enzyme control, 0% vehicle. activation, % at 7 µM;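 active = activation above the mean of all tested compounds plus 3 SD, computed per campaign excluding outliers beyond control limits, cut at about 13% in these data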
GRIN3A LBD mod – modulators (binders) of human NR3A ligand-binding domain. NR3A LBD differential scanning fluorimetry, Tm shift; 0% = protein alone, 100% = glycine-bound protein. Tm shift relative to glycine control, % at 25 µM. 340,000 tested, 2.5% active;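 active = melting temperature shift of at least 10% of the positive control shift, at one fixed dose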
ADAM10 inh – inhibitors of human ADAM10 | O14672 | recombinant ADAM10, EDANS/DABCYL FRET peptide cleavage, 3 h | inhibition, % at 7 µM | 370,000 tested, 0.62% active;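 active = inhibition above a per-campaign cutoff equal to the mean of compounds falling between control-based bounds plus 3 SD, cut at about 20% in these data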;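 also: 0% = DMSO wells while the 100% control is not disclosed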
Target sequence (O14672 214-748 limits assumed): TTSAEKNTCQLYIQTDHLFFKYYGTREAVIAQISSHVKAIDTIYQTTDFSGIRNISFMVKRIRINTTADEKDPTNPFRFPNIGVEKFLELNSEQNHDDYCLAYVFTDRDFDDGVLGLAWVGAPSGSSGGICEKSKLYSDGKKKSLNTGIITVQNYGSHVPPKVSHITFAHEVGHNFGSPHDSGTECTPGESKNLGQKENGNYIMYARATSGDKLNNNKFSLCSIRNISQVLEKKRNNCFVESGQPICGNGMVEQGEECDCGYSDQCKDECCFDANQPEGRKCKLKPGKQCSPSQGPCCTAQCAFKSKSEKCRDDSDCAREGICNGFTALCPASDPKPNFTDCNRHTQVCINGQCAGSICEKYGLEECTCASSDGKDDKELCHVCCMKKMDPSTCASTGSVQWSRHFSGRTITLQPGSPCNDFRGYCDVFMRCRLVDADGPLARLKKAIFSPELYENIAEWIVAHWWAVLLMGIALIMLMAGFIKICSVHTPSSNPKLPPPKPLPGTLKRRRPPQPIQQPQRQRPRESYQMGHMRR
ADAM17 inh – inhibitors of human ADAM17 | P78536 | recombinant ADAM17, EDANS/DABCYL FRET peptide cleavage | inhibition, % at 6.95 µM | 370,000 tested, 0.83% active;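 active = inhibition above the mean of compounds lying between control limits plus 3 SD, set per campaign, cut at about 8.5% in these data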;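 also: 0% = DMSO-only wells as the low control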
AHR activator – activators of human aryl hydrocarbon receptor; P35869; AHR-responsive luciferase reporter cells, luminescence; activation, % at 5 µM; 320,000 tested, 2.5% active; AID 2796; in the data active = activation above about 47%;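 also: 0% = vehicle wells and 100% = reference agonist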
ADAM10 confirm – confirmation of inhibitors of human ADAM10 | shares compounds with ADAM10 inh | ADAM10 QFRET peptide cleavage, EDANS fluorescence | inhibition, % at 6.95 µM | 2,100 tested, 1% active | AID 743208;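 active = inhibition above about 20% chosen separately for each screening run, limit read from the data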;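 also: 0% = DMSO wells and 100% = marimastat wells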
ADAM17 counter – counter-screen for ADAM10 exosite inhibitors: inhibitors of human ADAM17 | shares compounds with ADAM10 inh | ADAM17 QFRET peptide cleavage, EDANS fluorescence | inhibition, % at 6.95 µM | 2,100 tested, 0.5% active;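 active = mean triplicate inhibition above the solvent-only control wells' mean plus 3 SD, cut at about 12% in these data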;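 also: 0% = DMSO wells and 100% = marimastat wells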
ADAM10 counter – ADAM10 inhibition, counter-screen for ADAM17 exosite hits. shares compounds with ADAM17 inh. recombinant ADAM10, EDANS/DABCYL FRET peptide cleavage, 3 h. inhibition, % at 6.95 µM. 2,900 tested, 47% active. AID 743256;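 active = mean inhibition over the triplicate runs exceeds the activity threshold set in the earlier primary screen, cut at about 20% in these data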;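 also: 0% = DMSO wells and 100% = marimastat wells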
ADAM17 confirm – confirmation of inhibitors of human ADAM17; shares compounds with ADAM17 inh; recombinant ADAM17, EDANS/DABCYL QFRET peptide cleavage; inhibition, % at 6.95 µM; 2,900 tested, 65% active;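 active = mean inhibition across replicates above the hit cutoff set in the primary screen, cut at about 8.5% in these data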;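 also: 0% = DMSO wells and 100% = marimastat wells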
* hit, by the source's call; i = inactive; · = no result given.

SMILES | rCAG binder | proKLK7 act | GRIN3A LBD mod | ADAM10 inh | ADAM17 inh | AHR activator | ADAM10 confirm | ADAM17 counter | ADAM10 counter | ADAM17 confirm
COc1ccccc1OCC(=O)Nc1oc(-c2ccccc2)c(-c2ccccc2)c1C#N | 21 | -1 | -13 | 4 | 3 | 23 | · | · | · | ·
O=C(CNc1cc(S(=O)(=O)N2CCCC2)ccc1OCC(F)(F)F)Nc1ccc(SC(F)F)cc1 | 4 | 1 | -5 | 20* | 16* | 1 | 1 | 2 | 35* | 20*
C=CC[C@H](CC(=O)N(CCO)Cc1ccccc1)C(=O)N[C@H](COC(=O)[C@@H](CC=C)CC(=O)OC(C)(C)C)Cc1c[nH]c2ccccc12 | -4 | 1 | -1 | 26* | 13* | 1 | 4 | 1 | 45* | 22*
COc1cccc(CC(=O)O[C@@H]2CCC[C@@]3(C(=O)N(Cc4ccccc4)c4ccccc43)[C@H]2NC(=O)CCc2ccccc2)c1 | 9 | 1 | · | 15 | 7 | · | · | · | · | ·
COc1cccc(C(=O)c2c(C)c(CCC#N)n3ccccc23)c1 | 1 | 0 | -1 | 8 | -1 | 5 | · | · | · | ·
Cc1[nH]c2ccccc2c1C(=O)COC(=O)c1c(-c2c(F)cccc2Cl)noc1C | 6 | 0 | 29* | 26* | 13* | 5 | 5 | 2 | 32* | 17*
O=C(O)c1cccc2c1C(=O)c1ccc(-c3ccc(Cl)c(C(F)(F)F)c3)cc1S2(=O)=O | · | · | -7 | · | · | 5 | · | · | · | ·
Cc1cccc(C)c1NC(=O)C(CCc1ccccc1)N1CCC(c2ccccc2)CC1 (centres undefined) | 4 | 1 | · | 1 | 0 | · | · | · | · | ·
CCCCOc1ccc(N=Cc2cccs2)cc1 | 0 | 0 | -1 | -5 | -1 | -3 | · | · | · | ·
O=C(/C=C/c1ccc(Cl)cc1Cl)NCCSc1ccccc1 | 4 | 0 | 7 | 25* | 11* | 4 | 6 | 2 | 23* | 17*
O=C(OC(C(=O)Nc1cccc(C(F)(F)F)c1)c1ccccc1)C1CCCCC1 (centres undefined) | 4 | 0 | 14* | 25* | 12* | 0 | 9 | 3 | 20* | 13*
O=C(NCc1ccco1)c1ccc(COCC(F)(F)F)cc1 | 0 | -1 | 2 | -2 | -1 | -3 | · | · | · | ·
CCOc1ccc(NS(=O)(=O)c2cc(NC(=O)c3ccc(C)cc3)ccc2Cl)cc1 | 18 | 1 | 15* | 28* | 13* | 12 | 8 | 2 | 39* | 22*
O=C(NCC1CCCO1)C(c1cccs1)N(Cc1ccccc1)C(=O)c1ccc(-c2ccccc2)[nH]1 (centres undefined) | 4 | -1 | -1 | 30* | 12* | 0 | 12 | 4 | 18 | 14*
CCCn1c(=O)c(C(=O)Nc2ncccc2O)c(O)c2ccccc21 | 3 | 0 | -4 | -9 | 2 | · | · | · | · | ·
O=C(NCCNC(=O)c1cc(OCC(F)(F)F)ccc1OCC(F)(F)F)Nc1cccc(C(F)(F)F)c1 | -3 | 0 | 5 | 37* | 12* | -1 | 1 | 0 | 24* | 14*
O=S1(=O)c2ccc(N3CCC[C@H]3CO)cc2O[C@@H]2CCN1C2 | 0 | 0 | · | -3 | -4 | · | · | · | · | ·
S=C(Nc1cc(Cl)cc(Cl)c1)NC(c1ccccc1)c1ccccc1 | · | · | · | 11 | 4 | · | · | · | · | ·
O=C(NCc1ccccc1)C1=C[C@H](c2ccc(Br)cc2)C[C@H](OCc2ccc(CO)cc2)O1 | 9 | 1 | -5 | 21* | 9.9* | -1 | 12 | 4 | 28* | 18*
CCN(c1ccccc1)S(=O)(=O)c1ccc(C(=O)Nc2cccc(NC(C)=O)c2)cc1 | 2 | -1 | -4 | 22* | 8.9* | 5 | 8 | 2 | 3 | 3
COc1ccc(C(=O)N/N=C/c2sc3ccccc3c2O)cc1 | · | · | 5 | · | · | 24 | · | · | · | ·
COc1cccc(NC(=O)c2cc(C(=O)Nc3cccc(OC)c3)n(C)n2)c1 | 3 | -8 | -8 | 10 | 2 | -1 | · | · | · | ·
O=C1NCCC12C(=O)Nc1ccccc12 (centres undefined) | 2 | 0 | -2 | -15 | -1 | 1 | · | · | · | ·
O=C(CNC(=O)c1ccccc1Cl)N/N=C/c1ccc2c(c1)OCO2 | 1 | 0 | -3 | -3 | 2 | 10 | · | · | · | ·
C=CC[C@H](CC(=O)N(CCO)Cc1ccccc1)C(=O)N[C@H](COC(=O)[C@@H](CC=C)Cc1ccc(F)cc1)Cc1ccccc1 | 1 | 0 | -14 | 21* | 11* | 1 | 10 | 4 | 25* | 16*
SMILES | rCAG binder | proKLK7 act | GRIN3A LBD mod | ADAM10 inh | ADAM17 inh | AHR activator | ADAM10 confirm | ADAM17 counter | ADAM10 counter | ADAM17 confirm
COc1ccc(C)cc1NC(=O)NC(C)c1ccc2c(c1)OCO2 (centres undefined) | 1 | 0 | -1 | -14 | 0 | 28 | · | · | · | ·
C=CCC[C@H](Cc1ccc(F)cc1)C(=O)OC[C@H](Cc1c[nH]c2ccccc12)NC(=O)[C@@H](CC=C)CC(=O)N(CCO)Cc1ccccc1 | 12 | 0 | -4 | 27* | 14* | 0 | 9 | 3 | 40* | 20*
COc1ccc(C2NC(=O)c3ccccc3O2)c(OC)c1OC (centres undefined) | -5 | -2 | 2 | -62 | -18 | 3 | · | · | · | ·
COC(=O)[C@]12C[C@H](CC(=O)NCc3cccc(C(F)(F)F)c3)C(=O)N(CCc3ccc(OC)c(OC)c3)C1=C[C@H](C(C)C)O[C@@H]2C1CC1 | 1 | 0 | · | 22* | 13* | · | 0 | 0 | 22* | 8.9*
O=c1[nH]c(NCCO)nc2c1C1(CCCC1)Cc1ccccc1-2 | -2 | -1 | -9 | i | i | 2 | · | · | · | ·
Cc1ccc(NS(=O)(=O)c2ccc(NC(=O)c3ccc(Br)o3)cc2)c(C)c1 | 13 | 1 | 11* | 23* | 11* | 22 | 6 | 2 | 32* | 15*
N#Cc1ccc(OCCCN2CCC(C(O)(c3ccccc3)c3ccccc3)CC2)cc1 | 1 | 1 | · | -14 | -5 | · | · | · | · | ·
Cc1cccc(/C=C(\C(=O)O)c2ccc(S(=O)(=O)N3CCCC3)s2)c1 | 19 | 0 | -1 | -21 | -9 | 0 | · | · | · | ·
COC(=O)C(NC(=O)c1ccccc1C)(Nc1ncc(S(=O)(=O)c2ccc([N+](=O)[O-])cc2)s1)C(F)(F)F (centres undefined) | 8 | 1 | -8 | 33* | 12* | 3 | 1 | 1 | 18 | 8
COc1ccc(C=O)cc1COc1ccccc1F | 2 | 0 | 1 | 0 | 0 | 4 | · | · | · | ·

Screens deposited in PubChem by several laboratories.
